B1: design_604_3e0b3014-b333-46f1-8adc-d7f0bf8048fa_75_dldesign_0_cycle1_af2pred (protein)
chain: SAEAEEAEKKALLEFSEAAAELRGLATLGKNKGNAKELAEKGFKAIEEGKKALEAATKTEEKKEIATRYAKELKELKEKLEKALS
B2: design_604_3e0b3014-b333-46f1-8adc-d7f0bf8048fa_1117_dldesign_0_cycle1_af2pred (protein)
chain: MEGIETSDLLSKAIKTGKEAYKELKEVGTEEEAEKFKEEMVKKLFEAADADIEESKKLLKELLKEAEEKLEEAKKRKA
B3: design_604_3e0b3014-b333-46f1-8adc-d7f0bf8048fa_1013_dldesign_0_cycle1_af2pred (protein)
chain: SLEEILKEVKAENERLTARIEAAYERGLAAIAAGDLKAASAAAGEIAEARAEAALINTRYGNVAKEVEDKARELLREVRAAGKA
B4: design_604_3e0b3014-b333-46f1-8adc-d7f0bf8048fa_936_dldesign_0_cycle1_af2pred (protein)
chain: MEEAKEKAKEQIKKLKEAAEKAVKVYKEIGKEEEAKKIKEEAKKAEKEAEKLLEKDPYEGAQLAQEALAEAKAELSRAEKELKK
B5: design_604_3e0b3014-b333-46f1-8adc-d7f0bf8048fa_498_dldesign_0_cycle1_af2pred (protein)
chain: MLEFLEKVEEKADKKIEEALAKEDPVKALEEEKKKMEAELKAKSEAAKGDPGLHKLYLTAARLAKNQFDVEIKKAKEELE
B6: design_604_3e0b3014-b333-46f1-8adc-d7f0bf8048fa_596_dldesign_0_cycle1_af2pred (protein)
chain: DAKKEIQELTDEAIKKIEEYAKKAKDPKNYEKAIKEAVDTVHEAQQKLAEIGKKYGPEAEKYAKEQRKKVIDAGKKYIEEAKKAQA
B7: design_604_3e0b3014-b333-46f1-8adc-d7f0bf8048fa_818_dldesign_0_cycle1_af2pred (protein)
chain: EEVEKKSEEVKKLLEEGAKTTTIDAQLAASEAVELAEELMKKDPEKGLKVAEVVLKEAEKLLKANPGVGELTIKRAEKVIKRAKE
B8: design_603_0b98da89-d791-4423-9b2d-fd1b7292da18_2319_dldesign_0_cycle1_af2pred (protein)
chain: AETWLDALDDAAKDHPSFAYAFATSIAKRAEEKIKELTEKAKENASNPELKKKLLEKAEEYKKVLEKAKEVAEKALKEYLA
B9: design_604_3e0b3014-b333-46f1-8adc-d7f0bf8048fa_739_dldesign_0_cycle1_af2pred (protein)
chain: KEEILKEAKKLKEEAVKKAKEGNAEEGRKARKEFLEEMKKMAEKGDKKEISKITHEALEKIAEAIQEAKEKARKEEEEKK
B10: design_604_3e0b3014-b333-46f1-8adc-d7f0bf8048fa_1186_dldesign_0_cycle1_af2pred (protein)
chain: SMSKELAEKIRKAIREIREAAERAIAEARRLVEEGRVEEGLAVLEEAEKEFRELAKKWEGYAASGVAENGAAALRAVREEIE
B11: design_603_0b98da89-d791-4423-9b2d-fd1b7292da18_2381_dldesign_0_cycle1_af2pred (protein)
chain: AAAAAEEAATAAAAALGKAVAAQVLAAADDPEKRGALVAEAQAIADKLSPAQRAAMAAAMHEAHEKIAEKKSEKAR
B12: design_604_3e0b3014-b333-46f1-8adc-d7f0bf8048fa_1074_dldesign_0_cycle1_af2pred (protein)
chain: DPAEERVEKARKEMEKAVEKYAEKGKKENLNLAYAEAIREISRIAKELVKEIGEEVRERALKIKEEQLKKLEKLEKEA
B13: design_604_3e0b3014-b333-46f1-8adc-d7f0bf8048fa_171_dldesign_0_cycle1_af2pred (protein)
chain: QEALKKELEKAAAKVKELAEYIEKNAEKLTAEEAEKIAEELRKLAKKLREIGEKLDAETRKEAQKAVDLAYEAAALAKSIAARKK
B14: design_604_3e0b3014-b333-46f1-8adc-d7f0bf8048fa_148_dldesign_0_cycle1_af2pred (protein)
chain: MKEASEEMAKAYEALAELRLLAKKIPEFKEDAEKAEKKLKEAVKADPETALKLAKETKEEVEKAIEKAKKKL
B15: design_604_3e0b3014-b333-46f1-8adc-d7f0bf8048fa_962_dldesign_0_cycle1_af2pred (protein)
chain: HHKKEKAKKVAELLEKARELAEKEGPEAAKPLIVEARSLAFEVDSELGRKIAKAGLLILKDLEKGLKILKEVQEEFKKIA
B16: design_603_0b98da89-d791-4423-9b2d-fd1b7292da18_2259_dldesign_0_cycle1_af2pred (protein)
chain: GAAALAAGKAALKEAKDTAAKANEAMGGGLQPVFDSAMKTVEAKKGDPAAYLKAATAFKTTFSRILKLAS
B17: design_604_3e0b3014-b333-46f1-8adc-d7f0bf8048fa_762_dldesign_0_cycle1_af2pred (protein)
chain: SKKVYELYAEAKLEQIKRAKELAPKGDPKLAAERAEKLAKEAKEAAKKAGEEGEKIAKEAEKEAEALKKEV
B18: design_604_3e0b3014-b333-46f1-8adc-d7f0bf8048fa_950_dldesign_0_cycle1_af2pred (protein)
chain: AEEALKKAEEYAAKGDEYAAKGEAYEKSGDKLEEAAKYYAKAASYYLLAANAYLAAGNEEKAKEAEAKAEEAAEKATEAYQKASA
B19: design_603_0b98da89-d791-4423-9b2d-fd1b7292da18_2271_dldesign_0_cycle1_af2pred (protein)
chain: MTPEEKKAAEAEKIAAAADAAIKAAEKAIASGTKAEIATEAARLESVAMAAKALGTAPDIAERAEAAAEKAWQAAVEKLE
B20: design_603_0b98da89-d791-4423-9b2d-fd1b7292da18_2382_dldesign_0_cycle1_af2pred (protein)
chain: ALAAAKEKAKAIEEKLSQAIFDGADKGPEVVFKAAEEAEKEVEEMKKADPKAKEEVKRAKEAVKKAKAVGKSMKEAEENAKKGA
B21: design_604_3e0b3014-b333-46f1-8adc-d7f0bf8048fa_1004_dldesign_0_cycle1_af2pred (protein)
chain: AAAEAARKAEVAKKSKELAKQIAENASDEEKRKALLAEMRALAEAGTPEEAAIVVEEVHKGYEEAAEKLVEERR
B22: design_604_3e0b3014-b333-46f1-8adc-d7f0bf8048fa_503_dldesign_0_cycle1_af2pred (protein)
chain: SAALVDARVAAADALYDAAIAAGYESLAGKIATAFIRGAATGVEAALERASAVAPEELKPVVAAEAAKVAAVA
B23: design_604_3e0b3014-b333-46f1-8adc-d7f0bf8048fa_844_dldesign_0_cycle1_af2pred (protein)
chain: EEEKLKEAEKHLEKMIEILKEAAKKGYAKEEVELVKGDEETRKKGVYNAMGNVITGEGKEGVETARKISRYAKKSEELRKA
B24: design_604_3e0b3014-b333-46f1-8adc-d7f0bf8048fa_672_dldesign_0_cycle1_af2pred (protein)
chain: ALEKATEAAKKAGEAVAKALGEEGKPVAEEAIEKIADPSTWKDGFSLFLRYAYYAGEEVYKKVDELLDEVLELLS
B25: design_604_3e0b3014-b333-46f1-8adc-d7f0bf8048fa_1191_dldesign_0_cycle1_af2pred (protein)
chain: EEKKKEIEELKKKVSKAQLELTDLAAKQDISKKDLEEKVQEAIRKAAKLGKIADEAVAKGEEYYPEAKKALEEALKVLEEAKKAVEEA
B26: design_604_3e0b3014-b333-46f1-8adc-d7f0bf8048fa_1084_dldesign_0_cycle1_af2pred (protein)
chain: SPAAAAAAVQYAAFDAIAAATDAATVKAIADAAVAALAAAAAADPAHAEQYAKAAAAIKSFADAAIKALK
B27: design_604_3e0b3014-b333-46f1-8adc-d7f0bf8048fa_941_dldesign_0_cycle1_af2pred (protein)
chain: SLLDEAVALLAAANPALAPEFEKLARELQGYLDLAKDYPEIAPVMLKRATRVGEELVAVAAEAGPEVAEVATAAVEEVLAAIK
B28: design_604_3e0b3014-b333-46f1-8adc-d7f0bf8048fa_841_dldesign_0_cycle1_af2pred (protein)
chain: AELEKAIKEANALRDKALDNVGNPEEAQKYIDELKEKAKKAAELGGPEVAKEAEKMIKALEDTLEKAKKILE
B29: design_604_3e0b3014-b333-46f1-8adc-d7f0bf8048fa_145_dldesign_0_cycle1_af2pred (protein)
chain: IKQLEQLLEMAEEEAKKDPVTGIALARATINRADRLAASGTPEEAKKANEIKEKAEKVKKEAEAKLAAAEAAAKA
B30: design_604_3e0b3014-b333-46f1-8adc-d7f0bf8048fa_12_dldesign_0_cycle1_af2pred (protein)
chain: MNLEEAKNLLEAAKELVEEAKELLKEGKYKQALAFAKTAYEIAEKVAKEVPELAKEAEKIKKEAKEVIEEAKKAL
B31: design_604_3e0b3014-b333-46f1-8adc-d7f0bf8048fa_1067_dldesign_0_cycle1_af2pred (protein)
chain: SEIEKGEALLKEDPEWAKAASDALGKIAEDPEEGEKYAKEVIEKVLKEDPEKGPLMAKAIEERSEKLKKRVEEALERAK
B32: design_604_3e0b3014-b333-46f1-8adc-d7f0bf8048fa_1215_dldesign_0_cycle1_af2pred (protein)
chain: SRVEELGKRLANKGKKYSLDDAADFGAEMAIMAGLTEEEAEAAFKYAAEIDPSFAEAMKKGLALYKELTA
B33: design_604_3e0b3014-b333-46f1-8adc-d7f0bf8048fa_1128_dldesign_0_cycle1_af2pred (protein)
chain: MAEKEAQLKKIEEEKKKVSEKFFEAFELASSKELASEISKKSKEANELFKKGREDPSIADKTMEEAKKIAEEALEKAKKEKEA
B34: design_604_3e0b3014-b333-46f1-8adc-d7f0bf8048fa_188_dldesign_0_cycle1_af2pred (protein)
chain: GALEEIKKLGKKAKEAAKNGDSSEAIREFAKLAKAAGKALTPEFAKKASEKLYEVVDTLAKDEEEGKKLLEKKVEEIVKEAKKYLE
B35: design_604_3e0b3014-b333-46f1-8adc-d7f0bf8048fa_694_dldesign_0_cycle1_af2pred (protein)
chain: SVEEKLKEAEKVFKEVEERAKKVEAKDPEEGKKLREELAKARELAESDPSKAPEAAQQARIALTEAEWEVRKKEK
B36: design_604_3e0b3014-b333-46f1-8adc-d7f0bf8048fa_423_dldesign_0_cycle1_af2pred (protein)
chain: AKEKALKEALKEFDKAQEYGFDYVAEAKKNPEVYEEAYEERKKAIKEAKELYKEATTEEKAKELLELAKKEAEKFKEKAKEL
B37: design_603_0b98da89-d791-4423-9b2d-fd1b7292da18_2465_dldesign_0_cycle1_af2pred (protein)
chain: ASEKAKAFSEAQRLLVRAGKLAAADPKTAPVAELVQKAIFALGDNLEEGLKLAEEAAELAKKIGDEETAKLVKEAAEKIKEVI
B38: design_604_3e0b3014-b333-46f1-8adc-d7f0bf8048fa_253_dldesign_0_cycle1_af2pred (protein)
chain: SETTEKLKKELEAAKKEGKEALAKAEAAGDAEAAKKAGSDAAGKLYEIAAEADSAGDKETAKEARKAAKEIREAAKKAIAAAKAKAAA

Biological target: VTCN1, Q7Z7D3
Sequence (Q7Z7D3 whole entry): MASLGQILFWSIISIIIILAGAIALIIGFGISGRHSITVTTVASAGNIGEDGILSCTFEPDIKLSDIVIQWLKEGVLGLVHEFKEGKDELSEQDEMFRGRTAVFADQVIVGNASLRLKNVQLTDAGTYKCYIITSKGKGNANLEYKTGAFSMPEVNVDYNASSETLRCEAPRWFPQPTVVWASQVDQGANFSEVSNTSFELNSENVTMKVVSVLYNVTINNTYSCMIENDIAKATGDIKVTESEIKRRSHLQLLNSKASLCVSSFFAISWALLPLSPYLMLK

Binding in a display sort, inactive:
B1 not found, B2 not found, B3 not found, B4 not found, B5 not found, B6 not found, B7 not found, B8 not found, B9 not found, B10 not found, B11 not found, B12 not found, B13 not found, B14 not found, B15 not found, B16 not found, B17 not found, B18 not found, B19 not found, B20 not found, B21 not found, B22 not found, B23 not found, B24 not found, B25 not found, B26 not found, B27 not found, B28 not found, B29 not found, B30 not found, B31 not found, B32 not found, B33 not found, B34 not found, B35 not found, B36 not found, B37 not found, B38 not found

From article PMC13494018
